The source of these data is PubChem BioAssay (NCATS).

Each structure is given as a SMILES string. Records with an inconclusive call do not appear. Where a call stands in place of a potency, no number is given. Activity calls are given as the source filed them. The call rests on the fitted dose curve; in most records, active means well fitted cell-killing curve with a large enough effect; inconclusive means small, poorly fitted or top-dose-only effect, or effect the other way; inactive means no such curve, though single readings can be large or run the other way.
Potency means the concentration at half of the fitted maximal effect.

The test is described as follows: Viability qHTS for spleen associated tyrosine kinase inhibitor (SYKi) naive MV4-11 cells (AID 1963823). Further: nearly all actives have a fitted effect of over 40% in size. The conditions noted are these: MV4-11 AML viability, CellTiter-Glo luminescence, 72 h; series mostly up to 45 µM. The method, boiled down:
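Seeding of 500 SYKi-naive MV4-11 cells per well onto pre-dispensed compounds preceded a 72 hr incubation at 37 C. Luminescent CellTiter-Glo signal, read after 10 min at room temperature, reflected viable cells.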
`C=C1[C@@H](C2=CC(=O)OC2)CC[C@@]2(O)[C@@H]1CC1[C@H]2CC[C@@H]2C[C@@H](O[C@H]3O[C@@H](C)[C@@H](O[C@@H]4O[C@H](CO[C@@H]5O[C@H](CO)[C@@H](O)[C@H](O)[C@H]5O)[C@@H](O)[C@H](O)[C@H]4O)[C@H](OC)[C@H]3O)CC[C@]12C` (stereo not given in full): the Potency was 2.19 µM (active).

Regarding `N#Cc1ccc(Nc2nc(-c3ccc(O)cc3O)cs2)cc1C(F)(F)F`, the Potency was 5.17 µM (active).

As for `C=C[C@H]1[C@H](O[C@@H]2O[C@H](CO)[C@@H](O)[C@H](O)[C@H]2O)OC=C2C(=O)OCC[C@]21O`, the Potency entry is “inactive”.

On to `CC1(C)CCC2(C(=O)OC3OCC(O)C(O)C3O)CCC3(C)C(=CCC4C5(C)CC(O)C(OC6OC(COC7OCC(O)C(O)C7O)C(O)C(O)C6O)C(C)(C)C5CCC43C)C2C1` (stereo not given), for which the viability (% of control) is 68.8% [at 9.25 µM] (inactive).

On to `CC1NC(=O)CNC(=O)C(C(C)C)NC(=O)C2CCCN2C(=O)C(C(C)C)NC(=O)C(Cc2c[nH]c3ccccc23)NC1=O` (stereo not given), for which the Potency entry is “inactive”.

Take `C=C1CCC2C(C)(C)C(O)CCC2(C)C1CCC(C)CCO` (stereo not given): the Potency is 9.04 µM (active).

Take `COc1ccc(C(=O)CC(=O)O)c2c1C=CC(C)(C)O2`: the Potency entry was “inactive”.

Regarding `NC(=O)C(O[C@@H]1O[C@H](CO[C@@H]2O[C@H](CO)[C@@H](O)[C@H](O)[C@H]2O)[C@@H](O)[C@H](O)[C@H]1O)c1ccccc1` (stereo not given in full), the Potency entry was “inactive”.

Turning to `C=C1C(=O)O[C@@H]2[C@H]3C(C)=CC(=O)C3=C(C)[C@@H](OC(=O)/C(C)=C\C)[C@H](O)[C@@H]12`, the Potency was 3.21 µM (active).

As to `CC(O)/C=C/C1(O)C(C)C(O)C(O[C@@H]2O[C@H](CO)[C@@H](O)[C@H](O)[C@H]2O)CC1(C)C` (stereo not given in full), the Potency result was “inactive”.

Regarding `CC1=CCC2C(C)(CO)CCCC2(CO)C1CO` (stereo not given), the Potency entry is “inactive”.

On to `CC1(C)[C@@H](O[C@H]2O[C@H](C(=O)O)[C@@H](O)[C@H](O)[C@H]2O[C@@H]2O[C@H](C(=O)O)[C@@H](O)[C@H](O)[C@H]2O)CC[C@]2(C)[C@H]3C(=O)C=C4[C@@H]5C[C@@](C)(C(=O)O)CC[C@]5(C)CC[C@@]4(C)[C@]3(C)CC[C@@H]12`, for which the Potency result is “inactive”.

Consider `COc1cc(/C=C/C(=O)O[C@H]2[C@H](OC(=O)/C=C/c3cc(OC)c(O)c(OC)c3)O[C@H](CO[C@@H]3O[C@H](CO)[C@@H](O)[C@H](O)[C@H]3O)[C@@H](O)[C@@H]2O)ccc1O`, for which the Potency result was “inactive”.

With `C/C(=C\CCC(C)C1=CCC2(C)OC3=C(CC12)C(=O)C(O)CC3)CO` (stereo not given), the Potency entry is “inactive”.

For the compound `CO[C@H]1/C=C/O[C@@]2(C)Oc3c(C)c(O)c4c(O)c(c(/C=N\N5CCN(C6CCCC6)CC5)c(O)c4c3C2=O)NC(=O)/C(C)=C\C=C\[C@H](C)[C@H](O)[C@@H](C)[C@@H](O)[C@@H](C)[C@H](OC(C)=O)[C@@H]1C`, the Potency is 18.6 µM (active).

For the compound `CC(C)(O)C1CC=C(C(=O)OC[C@H]2O[C@@H](Oc3cc(C(=O)O)cc(O)c3O)[C@H](O)[C@@H](O)[C@@H]2O)CC1` (stereo not given in full), the Potency result was “inactive”.

For `NCC(=O)O`, the Potency entry is “inactive”.

With `[N-]=[N+]=N[C@]1(CO)O[C@@H](n2ccc(=O)[nH]c2=O)[C@@H](O)[C@@H]1O`, the Potency result was “inactive”.

With `CC(C)C(=O)O[C@@H]1[C@@H](O)[C@@H](O[C@H]2O[C@H](CO)[C@@H](O)[C@H](O)[C@H]2O)O[C@H](CO)[C@H]1O`, the Potency result is “inactive”.

For the compound `CC(C)(O)c1ccc2c(c1)C(=O)CC1[C@](C)(CO)CCC[C@]21C` (stereo not given in full), the Potency result is “inactive”.

Regarding `NC(=O)[C@H](O[C@@H]1O[C@H](CO)[C@@H](O)[C@H](O)[C@H]1O)c1ccccc1`, the Potency entry is “inactive”.

Regarding `Nc1nc(Cl)nc2c1ncn2C1OC(CO)C(O)C1F` (stereo not given), the Potency was 0.116 µM (active).

Turning to `CCOC(=O)Nc1cc(-c2ccc(C)c(NS(C)(=O)=O)c2)nn2c(C)nnc12`, the Potency is 0.651 µM (active).

On to `CC(=O)c1ccc2c(c1)N(CCCN1CCC(CCO)CC1)c1ccccc1S2`, for which the Potency is 26.6 µM (active).

In the case of `CC(C)=CCC[C@](C)(O[C@@H]1O[C@H](CO)[C@@H](O)[C@H](O)[C@H]1O)[C@H]1CC[C@]2(C)[C@@H]1[C@H](O)CC1[C@@]3(C)CC[C@H](O)C(C)(C)C3[C@@H](O[C@@H]3O[C@H](CO)[C@@H](O)[C@H](O)[C@H]3O[C@@H]3O[C@@H](C)[C@H](O)[C@@H](O)[C@H]3O)C[C@]12C` (stereo not given in full), the viability (% of control) is 90.7% [at 9.25 µM] (inactive).

For `C[S+](CC[C@H](N)C(=O)[O-])C[C@H]1O[C@@H](n2cnc3c(N)ncnc32)[C@H](O)[C@@H]1O` (stereo not given in full), the Potency entry was “inactive”.

As to `COc1ccc(OC(=O)N(CC(=O)O)Cc2ccc(OCCc3nc(-c4ccccc4)oc3C)cc2)cc1`, the Potency entry is “inactive”.

In the case of `Cc1ccc(C(=O)/C=C/c2ccccc2)s1`, the Potency was 8.2 µM (active).

On to `C[N+]1(C)[C@@H]2CC[C@H]1CC(OC(=O)C(O)c1ccccc1)C2` (stereo not given in full), for which the Potency entry is “inactive”.

Turning to `C=C1[C@H]2CC[C@]3(O)[C@@](CC[C@@H]4[C@](C)(C(=O)O)CCC[C@]43C)(C2)[C@H]1OC(=O)/C(C)=C\C`, the Potency entry was “inactive”.

For the compound `CC1=C(C(=O)O)/C(=C\CO[C@@H]2O[C@H](CO)[C@@H](O)[C@H](O)[C@H]2O)C(OC(=O)/C=C\c2ccc(O)cc2)C1` (stereo not given in full), the Potency result was “inactive”.

Regarding `COC(=O)C1=COC(O[C@@H]2O[C@H](COC(=O)/C=C/c3ccc(O)cc3)[C@@H](O)[C@H](O)[C@H]2O)C2C(CO)=CCC12` (stereo not given in full), the Potency result was “inactive”.

Turning to `C=C1OC2CC(C(=O)O)C=CC2NC1=O` (stereo not given), the Potency entry was “inactive”.

With `CCC[C@@H]1C[C@@H](C(=O)N[C@@H]([C@H]2O[C@H](SC)[C@H](OP(=O)(O)O)[C@@H](O)[C@H]2O)[C@H](C)Cl)N(C)C1`, the Potency result is “inactive”.

Regarding `O=C(OC1C=C(CO)C2C(OC3OC(CO)C(O)C(O)C3O)OC=CC12O)c1ccc(O)cc1` (stereo not given), the Potency result was “inactive”.

For the compound `O=C(NNc1nc2cc(F)ccc2n2cccc12)c1cnccn1`, the Potency is 0.82 µM (active).

On to `CC1=C(C(=O)O)/C(=C\CO[C@@H]2O[C@H](CO)[C@@H](O)[C@H](O)[C@H]2O)C(OC(=O)/C=C/c2ccc(O)cc2)C1` (stereo not given in full), for which the Potency entry was “inactive”.

As to `CCOC(=O)[C@H](CCc1ccccc1)CC1(C(=O)N[C@H]2CCc3ccccc3N(CC(=O)O)C2=O)CCCC1`, the Potency was 14.6 µM (active).

Regarding `COC(=O)CC[C@H](NC(=O)[C@H](CC(C)C)NC(=O)OCc1ccccc1)C(=O)N[C@@H](Cc1cnc[nH]1)C(=O)N[C@@H](CC(=O)OC)C(=O)CF`, the viability (% of control) is 80.3% [at 9.25 µM] (inactive).

For `CC1(C)S[C@@H]2[C@H](NC(=O)[C@H](N)c3ccc(O)cc3)C(=O)N2[C@H]1C(=O)O`, the Potency entry was “inactive”.
